Usually inhibition stands for the change of the read-out against control, counted positive when it falls.

Here are results for 45 compounds from PubChem BioAssay AID2732 (Emory University Molecular Libraries Screening Center, 2010).

About 8,200 (3.7%) of roughly 220,000 compounds were called active.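 How the source made its calls: active means compounds that reduced the stress-induced luciferase reporter signal by more than about 70% of percent inhibition (limit read from the data); inactive means the rest.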 Shown is part of a subset that was picked to be rich in actives.

The assay is described as follows: inhibitors of CHOP promoter induction, primary screen, cell-based, unfolded protein response, luciferase reporter (AID 2732).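 Further: 0% = tunicamycin plus vehicle and 100% = wells without tunicamycin.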 To be noted: CHO-K1 CHOP-promoter luciferase, tunicamycin-induced, 15-18 h; at 10 µM; stronger effect = higher value. On the technique in general: A reporter such as luciferase makes a cellular process visible.
Take `CCCCCCN=C(CC)c1c(O)n(CCCC)c(=O)[nH]c1=O`: the inhibition was 106% (active).

Turning to `CCN1c2nc3c(C)cccn3c(=O)c2CC2(C(=O)N(C)C(=O)N(C)C2=O)C1C` (stereo not given), the inhibition is 6.18% (inactive).

On to `CCOC(=O)c1ncn2c1[C@@H]1CCCN1C(=O)c1cc(OC)ccc1-2`, for which the inhibition was -1.91% (inactive).

For the compound `O=C(COC(=O)c1ccccc1)Nc1ccc(Cl)cc1C(=O)c1ccccc1`, the inhibition is 80.1% (active).

Consider `CCCCCCCCCCCCn1ccc(=N)cc1`, for which the inhibition was 90.9% (active).

With `CCC(=O)CC(c1ccc([N+](=O)[O-])cc1)c1c(O)c2ccccc2oc1=O` (stereo not given), the inhibition was -16.6% (inactive).

As for `COc1ccc(NC(=O)c2cn(CCC#N)nc2-c2ccc([N+](=O)[O-])cc2)cc1`, the inhibition was -2.78% (inactive).

`Cc1ccc(CN2CCCC(C(=O)c3ccc4c(c3)OCO4)C2)cc1C` (stereo not given): the inhibition is -2.37% (inactive).

On to `O=C(O)C1C2CCC(O2)C1C(=O)O` (stereo not given), for which the inhibition is -11.8% (inactive).

As to `COC(=O)N(c1ccc(OC)cc1)P1(=S)OCCC(C)O1` (stereo not given), the inhibition is -1.61% (inactive).

In the case of `CCC(=NCCCO)c1c(O)n(-c2ccc(OC)cc2)c(=O)[nH]c1=O`, the inhibition is 14.6% (inactive).

On to `O=C(O)COc1ccccc1/C=C1\C(=O)NC(=O)N(CCC2=CCCCC2)C1=O`, for which the inhibition was -7.81% (inactive).

As to `Cn1c(O)c(C(=Nc2ccc(F)cc2)c2ccccc2)c(=O)n(C)c1=O`, the inhibition was 2.66% (inactive).

Take `COc1ccc(NC(=O)N2CCC3(CC2)OCCO3)c(OC)c1`: the inhibition was 18.7% (inactive).

In the case of `CCN1CCN(c2ccc([N+](=O)[O-])cc2C#N)CC1`, the inhibition was 8.37% (inactive).

With `CC(=C1C(=O)c2ccccc2C1=O)N1CCN(CCN=Cc2c(O)n(C)c(=O)n(C)c2=O)CC1`, the inhibition was -9.11% (inactive).

Consider `CCCCC(=O)N/N=C/c1c(O)n(-c2ccccc2)c(=O)[nH]c1=O`, for which the inhibition was -1.28% (inactive).

On to `Cc1ccc2c(c1)C1CN(C)CCC1N2C(=O)Cn1nnc(-c2ccccc2F)n1` (stereo not given), for which the inhibition was 3.99% (inactive).

For the compound `CCCCCn1c(=O)c(C(=O)NCc2ccccn2)c(O)c2ccccc21`, the inhibition is 40.5% (inactive).

Turning to `O=C(CCNS(=O)(=O)c1ccccc1)Nc1ccc(Cl)cc1C(=O)c1ccccc1`, the inhibition was -12.3% (inactive).

As to `COc1ccc(-n2c(-c3ccccc3)nc3ccccc3c2=O)cc1`, the inhibition was -0.77% (inactive).

`COc1cc(C(c2c(O)c3ccccc3oc2=O)c2c(C)n(C)n(-c3ccccc3)c2=O)ccc1O` (stereo not given): the inhibition was 8.54% (inactive).

In the case of `CC(c1ccccc1)(c1ccccc1)c1ccncc1`, the inhibition is 34.4% (inactive).

For the compound `CCC1(C)CC(CCNCc2ccc(N(C)C)cc2)(c2ccc(F)cc2)CCO1` (stereo not given), the inhibition was 8.31% (inactive).

Take `COc1ccc2c(c1O)-c1cccc3c1[C@@H](C2)N(C)CC3`: the inhibition is -0.63% (inactive).

As for `CC1(C)Cc2c(C#N)c(N3CCNCC3)nc(-c3ccco3)c2CS1`, the inhibition is 3.49% (inactive).

`CCCCCn1c(=O)c(C(=O)Nc2c(C)n(C)n(-c3ccccc3)c2=O)c(O)c2ccccc21`: the inhibition was 89.7% (active).

Regarding `CCOP(=O)(OCC)C(O)c1ccc(OC)cc1OC` (stereo not given), the inhibition is 1.95% (inactive).

Take `Cc1ccc(-n2c(C)cc(/C=C3\C(=O)NC(=O)N(C)C3=O)c2C)cc1C`: the inhibition was 78.5% (active).

In the case of `O=c1[nH]c(=O)n(CCc2ccc(F)cc2)c(O)c1/C=N/N1CCCCC1`, the inhibition was 3.76% (inactive).

With `CC(=O)c1c(O)c(C)c(O)c(Cc2c(O)c3c(c(C(=O)/C=C/c4ccccc4)c2O)OC(C)(C)C=C3)c1O`, the inhibition is -9.85% (inactive).

`O=C1NC(=O)N(Cc2ccco2)C(=O)/C1=C\c1ccc(-c2ccc(F)cc2)o1`: the inhibition was 4.85% (inactive).

Take `O=C(CSC1c2ccccc2-c2ccccc21)N/N=C/c1ccccc1`: the inhibition is 97.3% (active).

As for `CCCCn1c(O)c(C(CC)=NCc2ccco2)c(=O)[nH]c1=O`, the inhibition is 6.6% (inactive).

For the compound `CN(C)c1ccc(/C=C2\CC3C4CC=C5CC(O)CCC5(C)C4CCC3(C)C2=O)cc1` (stereo not given), the inhibition is 96% (active).

With `Cc1ccnc(-n2c(C)cc(/C=C3\C(=O)NC(=S)N(C)C3=O)c2C)c1`, the inhibition is -16.7% (inactive).

For `Cc1cc(C=C2C(=O)NC(=O)NC2=O)c(C)n1-c1ccncc1`, the inhibition is 16.7% (inactive).

For `C=CCN1CCC2(C)c3cc(O)ccc3CC1[C@@H]2C` (stereo not given in full), the inhibition is 9.89% (inactive).

Turning to `O=C1NC(=O)N(CCc2ccc(F)cc2)C(=O)/C1=C/C=C/c1ccccc1`, the inhibition is 79.8% (active).

For the compound `COc1ccc(CN2C(=O)NC(=O)/C(=C\c3ccc(OC)c(OC)c3OC)C2=O)cc1`, the inhibition was -5.09% (inactive).

With `CN(C)CC1Oc2ccccc2OC1(O)c1ccccc1` (stereo not given), the inhibition is 88.8% (active).

Consider `Cc1ccc(-n2c(-c3ccc([N+](=O)[O-])cc3)nc3ccccc3c2=O)cc1`, for which the inhibition was -10.7% (inactive).

For the compound `O=c1[nH]c(=O)n(CCc2ccccc2)c(O)c1/C=N/N1CCOCC1`, the inhibition is -18.4% (inactive).

For the compound `CC(=O)N1CN2CN(C(C)=O)CC(C(=O)c3ccc(Br)cc3)(C2)C1`, the inhibition was 5.64% (inactive).

`CN1CCN(C(=S)SCC(=O)Nc2ccc(Cl)cc2C(=O)c2ccccc2)CC1`: the inhibition was 35% (inactive).
